Reference: PubChem BioAssay AID1159580 (chemical genetic matrix, 2015)
“And” between values parts separate entries of the source, which are not always exact repeats. Equal values may be shown once. Among all 5,500 compounds or so, about 2,000 (36%) were called active. Inconclusive results (about 18%) are left out. No stated cut-off is given here; in the data, active means normalized growth mostly below about 0.91 (no sharp cut-off); inconclusive means no clear call, values can overlap the other calls; inactive means mostly above about 0.92. Some of the results follow.

Test: chemical genetic growth profiling, strain panel (AID 1159580);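 further: tested at 20 µM; growth read once vehicle control cultures reached saturation at 30 °C; 1 = growth at the plate median or of vehicle wells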
Details: growth OD

Measured: normalized growth

Cc1ncc(CNC(=O)N(CCCl)N=O)c(N)n1
active: S. cerevisiae deletion strains, locus YML032C, strain rad52, stronger effect = lower value 0.903
inactive: S. cerevisiae deletion strains, locus YJR075W, strain HOC1, stronger effect = lower value 1.01 | S. cerevisiae deletion strains, locus YKL009W, strain mrt4, stronger effect = lower value 0.976 | S. cerevisiae deletion strains, locus YKL068W, stronger effect = lower value 1 | S. cerevisiae deletion strains, locus YKL085W, strain MDH1 (second series), stronger effect = lower value 0.996 | S. cerevisiae deletion strains, locus YKL085W, strain MDH1, stronger effect = lower value 0.996 | S. cerevisiae deletion strains, locus YKL160W, strain elf1, stronger effect = lower value 0.996 | S. cerevisiae deletion strains, locus YKL190W, strain CNB1, stronger effect = lower value 1.01 | S. cerevisiae deletion strains, locus YKR001C, strain vps1, stronger effect = lower value 0.974 | S. cerevisiae deletion strains, locus YKR026C, strain gcn3, stronger effect = lower value 1.02 | S. cerevisiae deletion strains, locus YKR091W, strain srl3, stronger effect = lower value 1 | S. cerevisiae deletion strains, locus YLL001W, strain dnm1, stronger effect = lower value 0.97 | S. cerevisiae deletion strains, locus YLL026W, stronger effect = lower value 1.01 | S. cerevisiae deletion strains, locus YLL041C, strain sdh2, stronger effect = lower value 1.01 | S. cerevisiae deletion strains, locus YLR027C, strain aat2, stronger effect = lower value 0.99 | S. cerevisiae deletion strains, locus YLR039C, strain RIC1, stronger effect = lower value 1.04 | S. cerevisiae deletion strains, locus YLR058C, strain SHM2, stronger effect = lower value 1.02 | S. cerevisiae deletion strains, locus YLR102C, strain apc9, stronger effect = lower value 0.983 | S. cerevisiae deletion strains, locus YLR113W, strain HOG1, stronger effect = lower value 0.982 | S. cerevisiae deletion strains, locus YLR221C, strain rsa3, stronger effect = lower value 1.03 | S. cerevisiae deletion strains, locus YLR258W, strain gsy2, stronger effect = lower value 1 | S. cerevisiae deletion strains, locus YLR262C, strain YPT6 (second series), stronger effect = lower value 1.07 | S. cerevisiae deletion strains, locus YLR262C, strain YPT6, stronger effect = lower value 1.03 | S. cerevisiae deletion strains, locus YLR268W, strain sec22, stronger effect = lower value 0.983 | S. cerevisiae deletion strains, locus YLR320W, strain mms22, stronger effect = lower value 1.03 | S. cerevisiae deletion strains, locus YLR330W, strain CHS5, stronger effect = lower value 1.02 | S. cerevisiae deletion strains, locus YLR342W, strain FKS1 (second series), stronger effect = lower value 1.01 | S. cerevisiae deletion strains, locus YLR342W, strain FKS1, stronger effect = lower value 1.02 | S. cerevisiae deletion strains, locus YLR357W, strain rsc2, stronger effect = lower value 1.02 | S. cerevisiae deletion strains, locus YLR370C, strain arc18, stronger effect = lower value 1.01 | S. cerevisiae deletion strains, locus YLR371W, strain rom2, stronger effect = lower value 0.981 | S. cerevisiae deletion strains, locus YLR384C, strain iki3, stronger effect = lower value 1.03 | S. cerevisiae deletion strains, locus YLR418C, strain cdc73, stronger effect = lower value 0.965 | S. cerevisiae deletion strains, locus YML016C, strain PPZ1, stronger effect = lower value 1.02 | S. cerevisiae deletion strains, locus YML120C, strain ndi1, stronger effect = lower value 0.991 | S. cerevisiae deletion strains, locus YML124C, strain tub3, stronger effect = lower value 0.989 | S. cerevisiae deletion strains, locus YMR058W, strain fet3, stronger effect = lower value 1.02 | S. cerevisiae deletion strains, locus YMR078C, strain ctf18, stronger effect = lower value 0.964 | S. cerevisiae deletion strains, locus YMR125W, strain sto1, stronger effect = lower value 1 | S. cerevisiae deletion strains, locus YMR129W, stronger effect = lower value 1.02 | S. cerevisiae deletion strains, locus YMR205C, strain PFK2, stronger effect = lower value 1.01 | S. cerevisiae deletion strains, locus YMR223W, strain ubp8, stronger effect = lower value 0.994 | S. cerevisiae deletion strains, locus YMR231W, strain pep5, stronger effect = lower value 1 | S. cerevisiae deletion strains, locus YMR263W, strain SAP30, stronger effect = lower value 1.01 | S. cerevisiae deletion strains, locus YMR307W, strain GAS1, stronger effect = lower value 0.992 and 1.01 | S. cerevisiae deletion strains, locus YNL067W, strain RPL9B, stronger effect = lower value 1.01 | S. cerevisiae deletion strains, locus YNL071W, strain lat1, stronger effect = lower value 1.01 | S. cerevisiae deletion strains, locus YNL128W, strain TEP1, stronger effect = lower value 1.01 and 1 | S. cerevisiae deletion strains, locus YNL153C, strain GIM3, stronger effect = lower value 1.02 and 0.991 | S. cerevisiae deletion strains, locus YNL175C, strain NOP13, stronger effect = lower value 0.997 | S. cerevisiae deletion strains, locus YNL183C, strain NPR1, stronger effect = lower value 0.913 | S. cerevisiae deletion strains, locus YNL197C, strain WHI3, stronger effect = lower value 0.999 | S. cerevisiae deletion strains, locus YNL209W, strain ssb2, stronger effect = lower value 0.992 | S. cerevisiae deletion strains, locus YNL224C, strain SQS1, stronger effect = lower value 1.01 | S. cerevisiae deletion strains, locus YNL233W, strain BNI4, stronger effect = lower value 1.01 | S. cerevisiae deletion strains, locus YNL248C, strain rpa49, stronger effect = lower value 1.02 | S. cerevisiae deletion strains, locus YNL250W, strain rad50, stronger effect = lower value 0.972 | S. cerevisiae deletion strains, locus YNL271C, strain bni1, stronger effect = lower value 0.979 | S. cerevisiae deletion strains, locus YNL298W, strain CLA4, stronger effect = lower value 0.996 | S. cerevisiae deletion strains, locus YNL307C, strain MCK1, stronger effect = lower value 1 | S. cerevisiae deletion strains, locus YNL322C, strain KRE1 (second series), stronger effect = lower value 0.937 | S. cerevisiae deletion strains, locus YNL322C, strain KRE1, stronger effect = lower value 1.01 | S. cerevisiae deletion strains, locus YNR049C, strain mso1, stronger effect = lower value 1.02 | S. cerevisiae deletion strains, locus YNR052C, strain pop2, stronger effect = lower value 0.983 | S. cerevisiae deletion strains, locus YOL006C, strain TOP1, stronger effect = lower value 1.02 | S. cerevisiae deletion strains, locus YOL012C, strain htz1 1.04 | S. cerevisiae deletion strains, locus YOL147C, strain pex11, stronger effect = lower value 0.978 | S. cerevisiae deletion strains, locus YOR001W, strain rrp6, stronger effect = lower value 1.03 | S. cerevisiae deletion strains, locus YOR061W, strain CKA2, stronger effect = lower value 1.02 | S. cerevisiae deletion strains, locus YOR069W, strain VPS5, stronger effect = lower value 1.02 | S. cerevisiae deletion strains, locus YOR070C, strain gyp1, stronger effect = lower value 1.03 | S. cerevisiae deletion strains, locus YOR080W, strain dia2, stronger effect = lower value 1.01 | S. cerevisiae deletion strains, locus YOR083W, strain WHI5 (second series), stronger effect = lower value 1.01 | S. cerevisiae deletion strains, locus YOR083W, strain WHI5, stronger effect = lower value 0.979 | S. cerevisiae deletion strains, locus YOR106W, strain vam3, stronger effect = lower value 0.959 | S. cerevisiae deletion strains, locus YOR136W, strain idh2, stronger effect = lower value 0.981 | S. cerevisiae deletion strains, locus YOR144C, strain elg1, stronger effect = lower value 0.978 | S. cerevisiae deletion strains, locus YOR184W, strain ser1, stronger effect = lower value 0.989 | S. cerevisiae deletion strains, locus YOR231W, strain MKK1, stronger effect = lower value 0.953 | S. cerevisiae deletion strains, locus YOR265W, strain rbl2, stronger effect = lower value 1.01 | S. cerevisiae deletion strains, locus YOR270C, strain vph1, stronger effect = lower value 1.03 | S. cerevisiae deletion strains, locus YOR290C, strain snf2, stronger effect = lower value 0.993 | S. cerevisiae deletion strains, locus YOR316C, strain cot1, stronger effect = lower value 0.99 | S. cerevisiae deletion strains, locus YPL051W, strain arl3, stronger effect = lower value 0.974 | S. cerevisiae deletion strains, locus YPL055C, strain LGE1, stronger effect = lower value 1.02 | S. cerevisiae deletion strains, locus YPL078C, strain atp4, stronger effect = lower value 0.98 | S. cerevisiae deletion strains, locus YPL106C, strain sse1, stronger effect = lower value 1.02 | S. cerevisiae deletion strains, locus YPL240C, strain hsp82, stronger effect = lower value 1.01 | S. cerevisiae deletion strains, locus YPL241C, strain CIN2, stronger effect = lower value 1.02 | S. cerevisiae deletion strains, locus YPL256C, strain CLN2, stronger effect = lower value 0.989 | S. cerevisiae deletion strains, locus YPR119W, strain clb2, stronger effect = lower value 0.978 | S. cerevisiae deletion strains, locus YPR141C, strain kar3, stronger effect = lower value 0.987 | S. cerevisiae deletion strains, locus YPR163C, strain tif3, stronger effect = lower value 0.98 | S. cerevisiae deletion strains, locus YPR167C, strain met16, stronger effect = lower value 0.982 | S. cerevisiae deletion strains, strain wtn01, stronger effect = lower value 0.987 | S. cerevisiae strains, strain wild type, stronger effect = lower value 1.01
